The source made the active and inactive calls.
Tests used:
[1] = tested on: PRMT1 (protein arginine N-methyltransferase 1); assay: small molecules binding arginine methyltransferase PRMT1 – biochemical, small-molecule microarray, 635 nm fluorescence, primary screen (AID 1088); conditions: higher = more signal;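 further: binding of Prmt1 protein to compounds spotted on small-molecule microarray slides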
[2] = growth effects on S. cerevisiae YJM789 – YJM789 clinical isolate, OD600, 24 h, basal, primary screen (AID 1089); conditions: higher = more signal, called active from +8 up or from −8 down;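 further: growth of clinical yeast isolate S. cerevisiae YJM 789 seeded 1000 cells per well; test concentration not given here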
[3] = S. pombe growth modifiers, basal conditions – strain 972, OD600, 24 h, no modulator, primary screen (AID 1090);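 further: basal condition with compound alone and no growth modifier present; test concentration not given here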; conditions: S. pombe 972 growth, higher = more signal, called active from +8 up or from −8 down
[4] = budding yeast growth modifiers under rapamycin – strain BY4716, OD600, 96 h, primary screen (AID 1091); further: test concentration not given here; conditions: S. cerevisiae BY4716 + rapamycin, higher = more signal, called active from +8 up or from −8 down
[5] = molecular target: Torsin-1A-interacting protein 2 (Homo sapiens) (UniProt Q8NFQ8); assay: small molecules binding lysate-expressed LULL1 – cell lysate, human LULL1 lysate, 635/667 nm fluorescence, primary screen (AID 1092); conditions: small-molecule microarray, hLULL1 lysate binding, 635 nm fluorescence; higher = more signal;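 further: probe is lysate of COS7 cells overexpressing human LULL1; score merges per-feature 667 nm fluorescence with signal-to-noise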
Chain of Torsin-1A-interacting protein 2 (Homo sapiens) (Q8NFQ8 whole entry, looked up): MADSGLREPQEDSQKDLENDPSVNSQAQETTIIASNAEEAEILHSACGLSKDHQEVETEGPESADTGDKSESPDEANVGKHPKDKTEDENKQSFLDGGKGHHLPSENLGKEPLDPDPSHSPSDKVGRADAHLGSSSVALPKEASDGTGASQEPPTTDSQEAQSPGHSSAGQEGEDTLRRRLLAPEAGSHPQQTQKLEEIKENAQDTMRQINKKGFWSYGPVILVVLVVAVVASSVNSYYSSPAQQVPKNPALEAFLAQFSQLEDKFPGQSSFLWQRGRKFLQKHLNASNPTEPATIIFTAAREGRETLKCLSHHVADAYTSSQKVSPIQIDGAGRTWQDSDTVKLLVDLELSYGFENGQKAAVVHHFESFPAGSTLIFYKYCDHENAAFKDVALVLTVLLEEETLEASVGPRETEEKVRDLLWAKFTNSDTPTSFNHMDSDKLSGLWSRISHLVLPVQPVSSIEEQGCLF

[6] = optical density change of DRC41 E. coli – strain DRC41, OD650, 24 h, E. coli filamentation project, primary screen (AID 1093);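 further: MC1000 strain lacking acrAB efflux and sulA so SOS filamentation is blocked; test concentration not given here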; conditions: E. coli DRC41 growth, higher = more signal, called active from +8 up or from −8 down
[7] = probe aLefty2 binding to arrayed compounds – biochemical, biotinylated probe, 635/667 nm fluorescence, primary screen (AID 1094); conditions: small-molecule microarray, higher = more signal;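 further: score merges spot fluorescence near 667 nm with spot signal-to-noise ratio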
[8] = tested on: Noggin (protein binding on small-molecule microarray); assay: small molecules binding Noggin protein – biochemical, 635/667 nm fluorescence, primary screen (AID 1095); conditions: 635 nm fluorescence, higher = more signal;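 further: score merges 667 nm feature fluorescence with signal to noise over triplicate slides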
[9] = molecular target: Neurogenic locus notch homolog protein 3 (Homo sapiens) (UniProt Q9UM47); assay: small molecules binding NOTCH3 protein – biochemical, 635/667 nm fluorescence, primary screen (AID 1096); conditions: small-molecule microarray, 635 nm fluorescence, higher = more signal
Chain of Neurogenic locus notch homolog protein 3 (Homo sapiens) (Q9UM47 whole entry, looked up): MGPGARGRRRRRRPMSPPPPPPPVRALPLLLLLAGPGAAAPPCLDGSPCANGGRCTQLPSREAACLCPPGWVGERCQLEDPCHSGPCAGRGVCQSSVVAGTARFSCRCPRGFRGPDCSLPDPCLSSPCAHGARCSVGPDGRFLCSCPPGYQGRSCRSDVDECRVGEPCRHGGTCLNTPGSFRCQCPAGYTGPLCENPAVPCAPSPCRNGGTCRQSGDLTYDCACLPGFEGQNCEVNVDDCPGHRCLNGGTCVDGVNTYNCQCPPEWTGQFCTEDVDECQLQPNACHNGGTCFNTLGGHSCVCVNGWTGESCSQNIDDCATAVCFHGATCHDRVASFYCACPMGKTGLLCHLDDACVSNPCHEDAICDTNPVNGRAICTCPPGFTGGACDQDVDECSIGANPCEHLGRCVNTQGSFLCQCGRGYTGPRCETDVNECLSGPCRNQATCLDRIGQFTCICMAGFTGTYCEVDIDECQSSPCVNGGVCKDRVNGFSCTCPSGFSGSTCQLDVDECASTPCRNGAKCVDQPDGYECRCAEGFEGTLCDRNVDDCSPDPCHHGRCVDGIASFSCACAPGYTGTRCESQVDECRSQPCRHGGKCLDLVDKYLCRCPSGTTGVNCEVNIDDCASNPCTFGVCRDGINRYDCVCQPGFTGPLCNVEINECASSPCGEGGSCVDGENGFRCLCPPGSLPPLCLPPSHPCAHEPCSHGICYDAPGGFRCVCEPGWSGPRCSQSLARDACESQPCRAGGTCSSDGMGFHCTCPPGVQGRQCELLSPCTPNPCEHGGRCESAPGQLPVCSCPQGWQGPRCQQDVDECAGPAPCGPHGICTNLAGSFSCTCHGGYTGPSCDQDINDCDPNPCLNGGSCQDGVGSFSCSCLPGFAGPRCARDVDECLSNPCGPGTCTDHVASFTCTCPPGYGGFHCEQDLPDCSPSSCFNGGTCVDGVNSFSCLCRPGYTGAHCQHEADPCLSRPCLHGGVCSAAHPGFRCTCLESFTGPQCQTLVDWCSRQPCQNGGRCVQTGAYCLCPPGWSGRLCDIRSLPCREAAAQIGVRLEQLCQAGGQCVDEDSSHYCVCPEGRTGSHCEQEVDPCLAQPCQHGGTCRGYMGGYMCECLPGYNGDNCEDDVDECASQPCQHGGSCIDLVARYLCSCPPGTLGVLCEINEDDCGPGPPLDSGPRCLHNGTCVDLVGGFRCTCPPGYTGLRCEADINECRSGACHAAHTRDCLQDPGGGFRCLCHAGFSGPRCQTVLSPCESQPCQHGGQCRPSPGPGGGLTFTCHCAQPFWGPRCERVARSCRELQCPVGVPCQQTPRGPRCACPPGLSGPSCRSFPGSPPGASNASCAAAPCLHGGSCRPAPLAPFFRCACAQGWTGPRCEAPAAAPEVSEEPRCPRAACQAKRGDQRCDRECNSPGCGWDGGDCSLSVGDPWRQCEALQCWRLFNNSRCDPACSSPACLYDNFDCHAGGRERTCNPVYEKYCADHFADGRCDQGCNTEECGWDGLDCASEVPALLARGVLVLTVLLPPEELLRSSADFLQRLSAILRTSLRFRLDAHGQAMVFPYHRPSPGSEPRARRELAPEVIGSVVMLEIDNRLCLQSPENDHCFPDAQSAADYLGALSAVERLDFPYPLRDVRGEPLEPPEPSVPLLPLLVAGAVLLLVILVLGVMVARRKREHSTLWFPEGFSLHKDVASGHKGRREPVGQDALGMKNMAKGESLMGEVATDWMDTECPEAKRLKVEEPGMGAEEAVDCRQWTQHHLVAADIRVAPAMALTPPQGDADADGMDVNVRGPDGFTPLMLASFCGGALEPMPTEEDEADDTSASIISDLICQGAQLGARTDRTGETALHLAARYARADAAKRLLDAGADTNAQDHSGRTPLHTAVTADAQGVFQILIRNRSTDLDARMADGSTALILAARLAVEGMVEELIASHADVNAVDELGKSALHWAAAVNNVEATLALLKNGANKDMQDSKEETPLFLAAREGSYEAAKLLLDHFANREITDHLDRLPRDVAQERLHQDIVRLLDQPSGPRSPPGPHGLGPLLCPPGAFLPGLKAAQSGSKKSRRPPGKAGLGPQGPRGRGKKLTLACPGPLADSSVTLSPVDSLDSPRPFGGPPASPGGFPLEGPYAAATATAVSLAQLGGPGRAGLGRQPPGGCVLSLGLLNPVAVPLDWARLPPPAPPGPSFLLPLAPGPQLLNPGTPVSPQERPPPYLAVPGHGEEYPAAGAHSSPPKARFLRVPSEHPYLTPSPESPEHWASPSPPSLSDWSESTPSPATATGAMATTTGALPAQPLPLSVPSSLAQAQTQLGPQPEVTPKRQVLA

[10] = probe aEGFR binding to arrayed compounds – biochemical, biotinylated probe, 635/667 nm fluorescence, primary screen (AID 1097); conditions: small-molecule microarray, higher = more signal;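 further: probe is a biotinylated anti-EGFR antibody binding compounds printed on slides; score combines fluorescence near 667 nm and signal to noise of each spot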
[11] = tested on: Plasmodium falciparum Sir2 (PF13_0152, Sir2A); assay: Plasmodium falciparum Sir2A binding compounds – biochemical, small-molecule microarray, 635 nm fluorescence, primary screen (AID 1098); conditions: fluorescence 635 nm, higher = more signal;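 further: score merges spot fluorescence intensity with its signal-to-noise ratio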
[12] = probe aDKK1 binding to arrayed compounds – biochemical, biotinylated probe, 635/667 nm fluorescence, primary screen (AID 1099); conditions: small-molecule microarray, higher = more signal;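 further: score merges 667nm spot fluorescence with signal to noise across triplicate slides; reference of the scale not given here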
[13] = probe aCHRDL2 binding to arrayed compounds – biochemical, biotinylated probe, 635/667 nm fluorescence, primary screen (AID 1100); conditions: small-molecule microarray, higher = more signal
[14] = change in splice reporter luminescence, either direction, cell-based, HEK293, spliceosome inhibition project, primary screen (AID 1101); conditions: HEK293 splicing luciferase reporter, 24 h, higher = more signal, called active from +8 up or from −8 down;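 further: HEK293 cells carrying a splicing-competent luciferase reporter gene; test concentration not given here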
[15] = molecular target: Fibroblast growth factor 10 (Homo sapiens) (UniProt O15520); assay: compounds binding fibroblast growth factor 10 – biochemical, small-molecule microarray, 635 nm fluorescence, primary screen (AID 1102); conditions: FGF10 binding, fluorescence 635 nm, higher = more signal
Chain of Fibroblast growth factor 10 (Homo sapiens) (O15520 whole entry, looked up): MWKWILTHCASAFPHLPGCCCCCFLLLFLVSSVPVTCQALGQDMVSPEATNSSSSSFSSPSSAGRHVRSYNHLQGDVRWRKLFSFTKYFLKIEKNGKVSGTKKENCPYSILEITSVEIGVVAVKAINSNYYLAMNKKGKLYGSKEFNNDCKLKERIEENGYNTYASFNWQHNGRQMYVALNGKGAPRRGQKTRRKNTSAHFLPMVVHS

[16] = tested on: glycogen synthase kinase-3 (GSK3A per assay name; protocol says GSK3B); assay: compounds binding glycogen synthase kinase-3 – biochemical, small-molecule microarray, 635 nm fluorescence, GSK3A, primary screen (AID 1103); conditions: fluorescence 635 nm, higher = more signal; further: the record names both GSK3A and GSK3B
[17] = molecular target: Epidermal growth factor receptor (Homo sapiens) (UniProt P00533); assay: compounds binding epidermal growth factor receptor – biochemical, small-molecule microarray, 635 nm fluorescence, primary screen (AID 1104); conditions: EGFR binding, higher = more signal;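 further: score merges 667 nm emission intensity with spot signal to noise over triplicate slides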
Chain of Epidermal growth factor receptor (Homo sapiens) (P00533 whole entry, looked up): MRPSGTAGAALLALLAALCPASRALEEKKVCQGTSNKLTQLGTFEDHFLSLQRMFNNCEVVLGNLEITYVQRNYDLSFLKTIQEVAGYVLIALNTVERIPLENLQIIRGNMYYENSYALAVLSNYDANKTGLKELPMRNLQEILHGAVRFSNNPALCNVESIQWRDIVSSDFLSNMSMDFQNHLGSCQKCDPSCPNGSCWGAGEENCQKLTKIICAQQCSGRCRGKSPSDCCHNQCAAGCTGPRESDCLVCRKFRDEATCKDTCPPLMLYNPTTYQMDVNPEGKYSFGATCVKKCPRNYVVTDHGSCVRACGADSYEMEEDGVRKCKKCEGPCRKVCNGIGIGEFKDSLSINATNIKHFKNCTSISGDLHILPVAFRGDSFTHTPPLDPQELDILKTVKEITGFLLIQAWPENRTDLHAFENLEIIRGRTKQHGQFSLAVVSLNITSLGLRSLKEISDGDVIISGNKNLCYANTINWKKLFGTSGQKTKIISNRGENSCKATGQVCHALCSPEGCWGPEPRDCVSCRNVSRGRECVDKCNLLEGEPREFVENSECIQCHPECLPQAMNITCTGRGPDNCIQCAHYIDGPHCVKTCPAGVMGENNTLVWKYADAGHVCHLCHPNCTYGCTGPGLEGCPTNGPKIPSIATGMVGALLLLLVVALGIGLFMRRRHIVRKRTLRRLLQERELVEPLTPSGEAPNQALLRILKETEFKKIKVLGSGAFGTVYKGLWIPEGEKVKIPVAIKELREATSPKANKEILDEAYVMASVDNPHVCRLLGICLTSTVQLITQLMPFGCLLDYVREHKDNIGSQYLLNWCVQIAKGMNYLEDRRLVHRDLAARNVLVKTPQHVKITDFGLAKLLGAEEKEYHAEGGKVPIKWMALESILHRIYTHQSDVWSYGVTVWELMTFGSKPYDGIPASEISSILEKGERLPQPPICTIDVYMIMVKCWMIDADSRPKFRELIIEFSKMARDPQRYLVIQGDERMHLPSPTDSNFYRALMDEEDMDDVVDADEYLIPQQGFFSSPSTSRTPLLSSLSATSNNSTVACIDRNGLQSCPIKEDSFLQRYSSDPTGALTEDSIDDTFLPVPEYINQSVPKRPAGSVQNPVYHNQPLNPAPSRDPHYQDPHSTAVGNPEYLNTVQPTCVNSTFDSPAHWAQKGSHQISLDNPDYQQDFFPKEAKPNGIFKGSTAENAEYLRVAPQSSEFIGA

[18] = molecular target: Follistatin-related protein 3 (Homo sapiens) (UniProt O95633); assay: compounds binding follistatin-related protein 3 – biochemical, small-molecule microarray, 635 nm fluorescence, primary screen (AID 1105); conditions: FSTL3 binding, higher = more signal;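 further: score merges emission near 667 nm and signal to noise per printed spot across three slides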
Chain of Follistatin-related protein 3 (Homo sapiens) (O95633 whole entry, looked up): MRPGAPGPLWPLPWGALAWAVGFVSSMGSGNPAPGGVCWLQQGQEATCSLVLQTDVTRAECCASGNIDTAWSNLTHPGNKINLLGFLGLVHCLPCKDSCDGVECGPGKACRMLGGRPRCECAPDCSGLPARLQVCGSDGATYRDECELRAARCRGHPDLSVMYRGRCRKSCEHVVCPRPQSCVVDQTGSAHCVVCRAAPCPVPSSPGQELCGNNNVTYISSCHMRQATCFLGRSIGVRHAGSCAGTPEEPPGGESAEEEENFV

[19] = molecular target: Dickkopf-related protein 1 (Homo sapiens) (UniProt O94907); assay: small molecules binding DKK1 protein – biochemical, small-molecule microarray, 635 nm fluorescence scan, primary screen (AID 1106); conditions: higher = more signal;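 further: score merges emission near 667 nm with signal to noise over three replicate slides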
Chain of Dickkopf-related protein 1 (Homo sapiens) (O94907 whole entry, looked up): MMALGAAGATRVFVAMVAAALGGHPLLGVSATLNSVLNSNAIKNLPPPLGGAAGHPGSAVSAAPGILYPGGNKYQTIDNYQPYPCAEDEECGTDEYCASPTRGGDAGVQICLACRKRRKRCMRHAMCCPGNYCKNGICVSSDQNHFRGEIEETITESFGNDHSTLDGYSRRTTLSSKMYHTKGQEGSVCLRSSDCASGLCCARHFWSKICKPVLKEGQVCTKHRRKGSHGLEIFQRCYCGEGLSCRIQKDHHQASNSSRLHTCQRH

[20] = tested on: Inhibin beta A chain (activin A); assay: small molecules binding activin A – biochemical, small-molecule microarray, 635 nm fluorescence scan, primary screen (AID 1107); conditions: INHBA, higher = more signal;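 further: mouse activin A protein probed at 4.33 µg/mL on printed slides; score merges bound-protein fluorescence near 667 nm with spot signal-to-noise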

SMILES	composite z-score [1]	z-score [2]	z-score [3]	z-score [4]	composite z-score [5]	z-score [6]	composite z-score [7]	composite z-score [8]	composite z-score [9]	composite z-score [10]	composite z-score [11]	composite z-score [12]	composite z-score [13]	z-score [14]	composite z-score [15]	composite z-score [16]	composite z-score [17]	composite z-score [18]	composite z-score [19]	composite z-score [20]
COc1ccc([Si](C)(C)[C@H]2[C@H](CC(=O)N3Cc4ccccc4C[C@H]3CO)O[C@@]3(C(=O)N(Cc4ccc(N5CCOC5=O)cc4)c4ccccc43)[C@@H]2C)cc1	1.57	-1.31 (inactive)	-0.053 (inactive)	2.17 (inactive)	1.25	-0.167 (inactive)	-0.123	1.46	1.11	-0.022	0.149	-0.161	-0.345	-0.817 (inactive)	0.878	0.676	1.03	1.04	0.929	1.05
CCOC(=O)C[C@H]1[C@H](OC(=O)c2cc3ccccc3oc2=O)[C@@H](NC(=O)c2ccccc2)c2cc(OCCCO)ccc2N1C(=O)c1ccccc1	0.58	0.126 (inactive)	-1.64 (inactive)	-0.277 (inactive)	-0.098	-0.12 (inactive)	-0.0422	0.992	0.819	0.223	-0.06	-0.198	-0.432	-0.644 (inactive)	0.836	0.775	0.417	0.653	0.415	0.225
CC(C)NC(=O)[C@@]1(c2ccc([N+](=O)[O-])cc2)CC(=O)N(C2CCCCC2)[C@@H]1c1ccc(CO)cc1	1.54	0.359 (inactive)	0.52 (inactive)	-0.55 (inactive)	2.85	1.07 (inactive)	-0.271	1.77	1.07	-0.296	1.49	-0.723	0.0339	0.458 (inactive)	1.23	0.645	0.0344	1.04	0.214	-0.0249
CCCC#C[Si](O[C@H](CC)c1cn([C@H](C)c2ccccc2)nn1)(C(C)C)C(C)C	0.817	-0.764 (inactive)	-10.2 (active)	-3.25 (inactive)	1.05	2.37 (inactive)	0.0539	0.316	0.579	0.359	0.2	0.313	-0.212	-0.383 (inactive)	0.568	0.588	0.564	0.47	0.285	-0.348
COCCOC(=O)N1C(=O)[C@@]2(c3cc(C#CC4=CCCCC4)ccc31)[C@H](C(=O)Nc1nc3ccccc3s1)[C@H]1C(=O)O[C@H](c3ccccc3)[C@H](c3ccccc3)N1[C@@H]2c1ccc(O)cc1	1.55	0.128 (inactive)	-0.663 (inactive)	0.364 (inactive)	2.38	0.0627 (inactive)	-0.0823	1.21	1.07	-0.0975	0.61	0.157	-0.0764	0.111 (inactive)	0.669	1.28	0.635	0.918	1.11	0.872
CCOC(=O)C1=CC[C@@H](c2ccccc2F)N(S(=O)(=O)c2ccc(C)cc2)[C@H]1c1ccccc1	1.12	-0.0047 (inactive)	1.29 (inactive)	0.151 (inactive)	2.72	-0.818 (inactive)	-0.0551	0.63	0.812	-0.101	0.441	0.128	-0.106	-1.12 (inactive)	0.801	1.16	0.486	0.766	0.253	0.713
COc1cc2c(cc1O)C(c1cccs1)N(Cc1cc3c(cc1Br)OCO3)CC2 (stereo not given)	1.53	-0.592 (inactive)	-4.96 (inactive)	-0.859 (inactive)	3.45	-1.45 (inactive)	0.183	0.289	1.07	0.0778	1.5	0.421	0.726	-0.0664 (inactive)	1.47	1.32	0.345	1.13	0.449	0.632
CCCNC(=O)[C@@]1(C)c2ccccc2C(=O)N(c2ccc(C)cn2)[C@H]1c1ccc(CO)cc1	-0.266	-0.788 (inactive)	-0.164 (inactive)	-0.145 (inactive)	3.4	-0.618 (inactive)	-0.0352	0.146	-0.0421	-0.0828	0.732	-0.103	0.649	0.756 (inactive)	-0.779	-0.158	-0.473	-0.223	-0.126	0.948
C=C(COC)/C(=C/C[C@H](OC(=O)c1ccncc1)c1ccccc1OCCO)c1cc(C(=O)OC)ccc1OC	1.44	-0.819 (inactive)	-0.925 (inactive)	-0.498 (inactive)	2.65	0.0572 (inactive)	-0.157	1.23	1.04	0.146	0.515	-0.0213	-0.331	-0.0627 (inactive)	1.25	0.684	0.0709	1.33	0.242	1
CC(CO)N1C(=O)[C@@H]2[C@H]3C(=O)OCC=C[C@H]3OC23C=CCN(Cn2nnc4ccccc42)C(=O)[C@@H]13 (stereo not given in full)	-0.533	-0.596 (inactive)	-0.225 (inactive)	-0.473 (inactive)	-0.444	-0.333 (inactive)	-0.185	-0.746	-0.652	-0.292	0.996	-0.162	0.238	1.12 (inactive)	-0.78	-0.778	-1.29	-1.13	-0.586	0.647

Reference: PubChem BioAssay
